Only some compounds are listed: those with a hit (about 21% of all), similar ones and a draw of the others.
Shiga toxin inh – inhibitors of Shiga toxin in Vero cells; Vero cells, Shiga toxin protein synthesis inhibition reporter; actives 9.2% (n = 290,000); inhibition, % at 38.7 µM; in the data active = inhibition mostly above about 28%, no sharp cut-off; inactive = mostly below about 43%; also: 0% is about no effect
CHX counter – counter-screen hit for Shiga toxin inhibitors, cycloheximide; max response, %; AID 2314; cell reporter, cycloheximide protein synthesis inhibition counterscreen; actives 12% (n = 300,000); in the data active = max response mostly above about 13%, no sharp cut-off; inactive = mostly below about 14%; also: read at 38.3 µM for the half of the compounds with a filed dose; 0% is about no effect
HCV inh – HCV inhibition; Huh7.5.1 HCVcc-Cre infection, luciferase reporter, 44 h; Potency, µM (top dose mostly 41.8 µM), for the others: at the top dose activity change, negative = inhibition, hits mostly inhibitors; actives 3.4% (n = 340,000); also: potency is read from the fitted curve at half-maximal effect; % is scaled to controls: 0 for no effect and ±100 for the full control effect
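After 44 h co-culture of compound, cells and HCVcc-Cre (~0.5 moi), substrate is added for 15 min at room temperature and luciferase measured over 15 sec. Cells were seeded at 1,000/well and pre-cultured 4 h.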
Pf growth 96h – P. falciparum growth inhibition at 96 hours | P. falciparum luciferase reporter growth, 96 h | Potency, µM (highest dose often 28.7 µM), for inactives: top-dose activity change, negative = inhibition, most hits filed as inhibitors | actives 6.9% (n = 320,000); also: potency is read from the fitted curve at half-maximal effect; % is scaled to controls: 0 for no effect and ±100 for the full control effect
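Two-generation exposure (96 h) targets delayed-death phenotype. Reporter parasites carrying integrated firefly luciferase, in red cells at 2% hematocrit and 0.05% parasitemia final, kept at 37 C, 5% CO2; luminescence loss indicates inhibition.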
AMA1-RON2 inh – AMA1-RON2 (P. falciparum) interaction inhibition; AlphaScreen AMA1-biotinylated RON2 peptide binding; Potency, µM (top dose mostly 58.2 µM), without a hit: top-dose activity change, negative = inhibition, hits mostly inhibitors; actives 0.2% (n = 360,000); AID 720542;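 also: potency is read from the fitted curve at half-maximal effect; 0% = vehicle wells and -100% = peptide control; nearly all actives have a fitted effect of over 45% in size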
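AMA1 (3D7) with his tag at 25 nM final met compounds first, then biotinylated RON2 peptide at 25 nM; detection used donor plus acceptor beads, 10 µg/mL apiece, read by AlphaScreen after 30 min at room temperature.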
Pf growth 48h – P. falciparum growth inhibition at 48 hours (one generation); P. falciparum luciferase growth in erythrocytes, 48 h; Potency, µM (titrated, usually from 28.7 µM), for inactives: top-dose activity change, negative = inhibition, usual class: inhibitors; actives 5.9% (n = 310,000); AID 504832; also: potency is read from the fitted curve at half-maximal effect; % is scaled to controls: 0 for no effect and ±100 for the full control effect
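Luciferase-expressing parasites in RBCs, 2% Hct / 0.1% parasitemia final; RPMI 1640 + 0.5% Albumax; 37 C, 5% CO2, one generation; luminescence read-out, lower signal = inhibition.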
* = called active by the depositor; ? = inconclusive; nt = no result shown; [ ] = another dose, or the depositor's remark. Unless noted, calls follow the shape of the dose curve; as a rule, active = well fitted curve in the direction sought with a large enough effect; inconclusive = small, poorly fitted or top-dose-only effect, or another doubt; inactive = no such curve, though single readings can be large; an effect the other way counts as inactive or inconclusive.

SMILES	Shiga toxin inh	CHX counter	HCV inh	Pf growth 96h	AMA1-RON2 inh	Pf growth 48h
O=C(O)C1CCN(C(=O)CSc2nnc3ccccn23)CC1	nt	nt	2.4%	nt	-0.1%	nt
CC(NC(=O)C1CCCN1C(=O)OC(C)(C)C)C(=O)OCc1ccccc1 (centres undefined)	nt	nt	nt	nt	-2.0%	nt
Cc1ccc(S(=O)(=O)NCC(=O)NCc2ccncc2)cc1	10.1	1.7	2.4%	1.5%	-5.1%	23.2%
CCCOc1ccc2[nH]cc(C(=O)O)c(=O)c2c1	-1.9	-3.9	12.3%	14.7µM*	42.2%	9.5%
O=C(CCc1nnc(Cc2c[nH]c3ccccc23)o1)NC1CCCC1	-0.6	-0.4	21.7%	49.5%	-3.9%	6.0%
OC(c1cccnc1)c1nc(-c2cccc(F)c2)cs1 (centres undefined)	nt	nt	nt	nt	-0.9%	nt
CCc1cc(C(=O)c2ccc(C)cc2)c(NC(=O)CCl)s1	73.0*	48.7*	-30.0%	?	-23.2%	?
CCCN=C1N(C)C[C@@H]2[C@@H]3C(=O)N(C)C(=O)[C@@H]3[C@](C)(C(=O)OC)N12	nt	nt	?	nt	8.6%	nt
O=C(O)CN1C(=O)/C(=C\c2cccc(OCc3ccccc3)c2)SC1=S	nt	0.7	4.2%	14.7µM*	-4.3%	14.2%
N#Cc1c[nH]n2c(=O)cc(Cc3ccccc3)nc12	-10.7	-2.8	-4.2%	nt	-0.2%	-9.1%
Cc1ccc(/C=N/Nc2ccc(F)cc2F)s1	91.0*	37.4*	-19.0%	?	-24.2%	nt
O=C(Nc1cc(S(=O)(=O)N2CCCCC2)ccc1N1CCOCC1)c1ccc(C(F)(F)F)cc1	nt	nt	-13.5%	13.1µM*	10.3%	9.28µM*
CCCCCCCCCC(=O)NO	nt	nt	nt	?	nt	-11.3%
CCc1cc(C(=O)c2ccc(OC)cc2)c(NC(=O)CN2CCCCC2)s1	-9.4	-2.4	9.8%	3.7µM*	12.7%	3.7µM*
COC(=O)c1cc(NC(=O)c2ccc(C)cc2)c(=O)oc1C	42.7	24.8*	-6.7%	85.2%	1.7%	38.7%
C=CCN1C(=O)/C(=C/c2ccc(OC)cc2)S/C1=N/c1nccs1	-4.9	-3.1	0.4%	11.7µM*	-5.3%	12.2%
O=Cc1cnc(N2CCCCC2)s1	-5.6	10.0	7.2%	6.8%	-9.3%	2.0%
COc1ccc(CC(=O)Nc2cc(F)ccc2F)cc1S(=O)(=O)N1CCOCC1	nt	nt	nt	nt	-1.7%	nt
COc1ccc2c(C)cc(SCC(=O)c3ccc4c(c3)OCO4)nc2c1	-12.5	6.3	10µM*	?	9.4%	?
COc1ccc2sc(NC(=O)NC(=O)c3c(Cl)cccc3Cl)nc2c1	38.4	18.8*	-17.3%	8.28µM*	-24.8%	10.4µM*
CC(=O)c1ccc(NC(=O)c2cn(C)c(=O)c3ccccc23)cc1	nt	nt	nt	nt	8.6%	nt
Nc1nc(Cl)nc(N(c2ccccc2)c2ccccc2)n1	-11.3	-0.5	-8.6%	30.9%	-6.9%	-9.8%
CCS(=O)(=O)c1ccc2oc(Nc3ccccc3Br)nc2c1	79.3*	35.0*	-19.8%	184.1%	-22.7%	295.9%
O=C(NC1CCCCC1)C(c1ccc(Cl)cc1)N(C(=O)c1cnccn1)c1ccc2c(c1)OCO2 (centres undefined)	-1.2	-2.8	9.4%	-14.6%	1.1%	10.4µM*
CCOCc1cn(CC(=O)c2ccc(Cl)cc2)c(C)nc1=N	-16.9	-3.5	-5.3%	nt	2.8%	4.15µM*
SMILES	Shiga toxin inh	CHX counter	HCV inh	Pf growth 96h	AMA1-RON2 inh	Pf growth 48h
Cc1cccc(C(=O)O/N=C(\N)c2cccc([N+](=O)[O-])c2)c1	98.8*	52.9*	?	-0.6%	-2.5%	38.3%
CC(C)NC(=O)c1ccc(CN2CCc3ccccc3C2)cc1	3.2	0.9	4.9%	?	8.4%	102.6%
COc1ccc(NC(=O)c2sc3nc(C)nc(N4CCN(c5ccccn5)CC4)c3c2C)cc1Cl	-5.3	-8.2	?	-22.9%	-5.3%	1.85µM*
CC(=O)Oc1ccc(C(=O)[C@H]2[C@H]3C(=O)N(c4ccc(C)cc4C)C(=O)[C@H]3[C@@H]3C=CC=NN32)cc1	10.2	-1.9	-9.7%	-29.0%	0.6%	?
O=C(O)c1cccc(NC(=S)NC(=O)c2ccc(-c3ccccc3)cc2)c1	143.0*	46.4*	14.5%	70.4%	-0.4%	43.3%
CCCN(C(=O)COC(=O)CC1CCCCC1)c1c(N)n(Cc2ccccc2)c(=O)[nH]c1=O	nt	nt	8.9%	?	4.2%	8.28µM*
Cc1ccccc1NC(=O)c1sc(NC(=O)C2CC2)nc1C	21.3	11.3*	?	-25.2%	4.2%	?
CCN(CC)C(=O)CCSc1nnc(-c2ccco2)o1	37.0	29.9*	-2.8%	?	-0.7%	123.2%
COc1ccc(CCNC(=O)C2CCCN(Cc3nc(-c4ccccc4C)oc3C)C2)cc1OC (centres undefined)	-13.5	-2.7	?	-9.7%	-1.4%	?
CN(C)S(=O)(=O)c1ccc(C(=O)OCC(=O)NCc2ccccc2)cc1	-6.2	-1.8	8.0%	15.5%	10.0%	13.1%
O=[N+]([O-])c1cc(Cl)cc(/C=N/Nc2nc3ccccc3s2)c1O	41.1*	32.5*	11.2µM*	43.8%	25.2%	52.0%
O=C(CC1SC(N2CCOCC2)=NC1=O)Nc1cccc(C(F)(F)F)c1 (centres undefined)	nt	nt	0.5%	nt	19.5%[11.6 µM]	nt
Cc1cc(N2CCCCC2)ccc1C=C1C(=O)N(C)C(=S)N(C)C1=O	2.2	-1.7	?	37.2%	-0.4%	8.1%
CCOC(=O)c1sc(N/N=C/c2cc(Br)c(O)c(OC)c2)nc1C	22.2	18.2	-19.8%	52.8%	110.0%	13.1µM*
Cc1ccc(-c2ccc([C@H]3[C@H]4C=CC[C@@H](C)[C@@H]4C(=O)N3Cc3ccccc3)c(F)c2)cc1	-5.7	-5.5	55.9%[8.37 µM]	10.4µM*	0.0%	11.7µM*
O[C@H]1CN(CC2CCCCC2)[C@@H](c2ccc(Cl)cc2)C[C@@H]1n1cc(C2CC2)nn1	nt	nt	nt	nt	-5.9%	nt
Cc1nc(CN(C)Cc2nc(Cc3cccc(F)c3)no2)cs1	12.9	1.8	5.7%	38.3%	1.5%	0.0%
CNC(=O)COC(=O)/C=C/c1nc2ccccc2s1	37.3	24.1	21.6%	?	9.6%	3.4%
COc1cccc(/C=N/NC(=O)c2cc(-c3cccn3C)n[nH]2)c1O	1.0	9.9	5.01µM*	?	13.7%	?
Cc1ccc(NC(=O)C2(C)CCN2C(=O)Cc2ccccc2Cl)cc1C (centres undefined)	nt	nt	nt	nt	11.6%	nt
O=C(NCCCN1CCOCC1)c1ccc2c(c1)N(Cc1ccccc1)C(=O)c1ccccc1S2=O (centres undefined)	-6.6	-3.0	-17.9%	6.6%	9.6%	?
CS(=O)(=O)N1CCC(C(=O)NCc2ccc(Cl)cc2)CC1	-4.7	-0.5	14.8%	38.8%	-10.4%	2.33µM*
CC1(C)OC(=O)C(=CNC(CCC(N)=O)C(=O)O)C(=O)O1 (centres undefined)	-14.9	1.8	22.8%	11.5%	63.7%	-9.0%
